Among the data in PubChem BioAssay AID2283364 (EPA ToxCast) are outcome values, retold here.

The structures appear in SMILES notation. Records with an inconclusive call do not appear. Activity calls are given as the source filed them. Rule for the calls: active = hit-call score of the fitted dose curve at least 0.9, where 1 is the maximum; inconclusive = response in the unintended direction; inactive = score below 0.9.

Sequence of human FK-506 Binding Protein (FKBP12), FKBP1A (gene 2280) (P62942 whole entry, looked up): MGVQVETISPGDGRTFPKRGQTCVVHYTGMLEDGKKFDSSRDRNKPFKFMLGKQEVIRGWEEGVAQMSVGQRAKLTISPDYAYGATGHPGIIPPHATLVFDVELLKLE

This test addresses human FK-506 Binding Protein (FKBP12), FKBP1A (gene 2280) (UniProt P62942). Kind of test: NVS_OR_hFKBP12: NovaScreen (NVS) Nuclear Receptor Binding Assay for human FK-506 Binding Protein (FKBP12). Here is the method:
NVS_OR_hFKBP12 is a biochemical, single-readout assay that uses extracted gene-proteins from E. coli in a cell-free assay. Measurements were taken 0.75 hour after chemical dosing in a 48-well plate.NVS_OR_hFKBP12 is one of one assay component(s) measured or calculated from the NVS_OR_hFKBP12 assay. It is designed to make measurements of radioligand binding, a form of binding reporter, as detected with scintillation counting signals by Filter-based radiodetection technology.Data from the assay component NVS_OR_hFKBP12 was analyzed into 1 assay endpoint. This assay endpoint, NVS_OR_hFKBP12, was analyzed in the positive analysis fitting direction relative to DMSO as the negative control and baseline of activity. Using a type of binding reporter, loss-of-signal activity can be used to understand changes in the binding as they relate to the gene FKBP1A. Furthermore, this assay endpoint can be referred to as a primary readout, because the performed assay has only produced 1 assay endpoint. To generalize the intended target to other relatable targets, this assay endpoint is annotated to the misc protein intended target family, where the subfamily is chaperone.
Binding assays used specific radioligands (tritiated, iodinated) with non-radioactive competitive displacement ligands in agonist or antagonist protocols (as indicated) and various reference compounds and inhibitors to titrate specific binding to receptors and transporters. Most enzyme assays (CYPs, kinases, phosphatases, proteases, HDACs) used recombinant protein and specific substrates (fluorescence mostly, some colorimetric and radioactive) and inhibitors, followed by a biochemical separation of substrate and product. All assays for the biochemical HTS were initially run in duplicate at a single concentration (10 uM for CYP450 assays and 25 uM for all others). Assay-chemical combinations meeting a pre-defined threshold (e.g., 30% inhibition and other criteria defined below) were then run in singleton concentration-response format with maximum concentration of 20 uM for CYPs and 50 uM for all others. Each assay was run with positive and negative controls, and concurrent controls on every plate. The follow-up (secondary) screen tested active chemical-pairs in concentration series, as well as a few additional assays not tested in the primary screen, some selected negative inactives, and several cases re-run in the concentration series for confirmatory purposes.
`COC(=O)C=C(C)OP(=O)(OC)OC`: the call was inactive.

Consider `COP(=S)(OC)SCn1nnc2ccccc2c1=O`, for which the result was inactive.

With `CO/N=C(/C1=NOCCO1)c1ccccc1Oc1ncnc(Oc2ccccc2Cl)c1F`, the result was inactive.

On to `Cc1ccn2nc(S(=O)(=O)Nc3c(F)cccc3F)nc2n1`, for which the compound was called inactive.

With `CNC(=O)Oc1ccccc1OC(C)C`, the call was inactive.

Consider `O=C(O)c1nc(Cl)ccc1Cl`, for which the compound was classed as inactive.

For the compound `Cc1cc(C)nc(NC(=O)NS(=O)(=O)c2ccccc2C(=O)OC2COC2)n1`, the compound was called inactive.

Turning to `c1ccc(-c2ccccc2)cc1`, the compound was classed as inactive.

Take `CC[C@H](C)[C@H]1O[C@]2(C=C[C@@H]1C)C[C@@H]1C[C@@H](C/C=C(\C)[C@@H](O[C@H]3C[C@H](OC)[C@@H](O[C@H]4C[C@H](OC)[C@@H](O)[C@H](C)O4)[C@H](C)O3)[C@@H](C)/C=C/C=C3\CO[C@@H]4[C@H](O)C(C)=C[C@@H](C(=O)O1)[C@]34O)O2` (tested in a mixture with another compound): the outcome was inactive.
